MOR-DOR ag – agonists of human mu-delta opioid receptor heterodimerization; P35372+P41143; cells, OPRM1-OPRD1 heterodimerization, luminescence; activation, % at 9.3 µM; actives 0.3% (n = 340,000); AID 504326; in the data active = activation above about 18%
HTR5A ag ctr – counter-screen for OPRM1-OPRD1 agonists: human HTR5A agonism | activation, % at 9.3 µM | actives 0.61% (n = 340,000) | HTR5A agonist assay, luminescence, cell-based | P47898; in the data active = activation mostly above about 9.5%, no sharp cut-off; inactive = mostly below about 7.6%
HTR2A ag – activates the mouse 5-HT2A serotonin receptor; P35363; CHO-K1 mHTR2A beta-arrestin complementation, luminescence; percent of 30 µM serotonin response; activation, % at 7.6 µM; actives 0.66% (n = 360,000); AID 624169;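 active = activation above a run cutoff, the mean activation of all tested compounds plus 3 SD, cut at about 14% in these data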
Target sequence (P35363 whole entry, looked up): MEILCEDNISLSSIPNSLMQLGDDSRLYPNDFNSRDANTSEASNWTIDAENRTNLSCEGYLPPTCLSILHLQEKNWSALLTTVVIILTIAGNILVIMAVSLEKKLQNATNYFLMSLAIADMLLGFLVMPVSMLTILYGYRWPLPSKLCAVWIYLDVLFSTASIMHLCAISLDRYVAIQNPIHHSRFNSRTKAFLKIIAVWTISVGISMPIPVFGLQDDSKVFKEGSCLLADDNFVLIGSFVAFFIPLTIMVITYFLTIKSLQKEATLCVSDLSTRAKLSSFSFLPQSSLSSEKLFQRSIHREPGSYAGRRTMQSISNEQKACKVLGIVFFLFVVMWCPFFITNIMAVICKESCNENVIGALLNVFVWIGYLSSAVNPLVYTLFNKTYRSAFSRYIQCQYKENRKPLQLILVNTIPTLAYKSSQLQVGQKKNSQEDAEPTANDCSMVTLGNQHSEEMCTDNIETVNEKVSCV
MOR-DOR inv ag – inverse agonists of human mu-delta opioid receptor heterodimerization | P35372+P41143 | cell-based MOR-DOR heterodimer luminescence, inverse agonism | inhibition, % at 9.3 µM | actives 0.21% (n = 340,000) | AID 504357; in the data active = inhibition above about 22%, passing the limit was not always enough
HTR5A inv ctr – counter-screen for OPRM1-OPRD1 inverse agonists: human HTR5A inverse agonism | HTR5A cell line, luminescence | inhibition, % at 9.3 µM | actives 0.083% (n = 340,000) | AID 504634; in the data active = inhibition mostly above about 23%, no sharp cut-off; inactive = mostly below about 18%
Numbers stand for hits; n = inactive; x = not tested or not shown. In the library only some 1.6% were active in any assay of this set; here they are far more common.

SMILES	MOR-DOR ag	HTR5A ag ctr	HTR2A ag	MOR-DOR inv ag	HTR5A inv ctr
Cc1ccc(NC(=O)C2(C)CCCN2C)cc1C (stereo not drawn)	x	x	n	x	x
COc1ccc(-c2c(C#Cc3ccsc3)c3cc(-c4cccc5[nH]ccc45)ccc3n2C)cc1	n	n	n	n	n
O=C(NNS(=O)(=O)c1ccc(F)cc1)c1ccccc1F	n	12	n	n	n
Cc1cc(C)n2nc(C(=O)N/N=C/c3c4ccccc4cc4ccccc34)nc2n1	n	n	n	n	n
Cc1ccc(-n2sc3ccccc3c2=O)cc1S(=O)(=O)N1CCCCC1	n	n	17	n	n
CCOC(=O)C1CCCN(CCC(=O)Nc2cc(C)cc(C)c2)C1 (stereo not drawn)	n	10	n	n	n
COc1ccc(/C=N/n2cnnc2)cc1Oc1nc(Cl)ncc1F	n	12	n	n	n
O=C1c2ccccc2N(Cc2ccc(Cl)cc2)C2=NCCN12	n	11	n	n	n
COCCN(CCOC)Cc1cc(=O)oc2ccc3ccccc3c12	x	x	n	x	x
Cc1ccc(S(=O)(=O)N2C[C@H]3C(=O)C[C@@H](c4ccccc4)N(S(=O)(=O)c4ccccc4)[C@H]3C[C@H]2c2ccccc2)cc1	x	x	n	x	x
c1ccc(CNc2nc(NCc3ccccc3)c3ccccc3n2)cc1	40	19	n	n	n
C[C@@H]1CN(Cc2nnnn2CC(=O)NCCCn2cccn2)C[C@H](C)O1	x	x	n	x	x
Cc1c(NC(=O)/C(C#N)=C/c2ccc(-c3ccccc3Cl)o2)c(=O)n(-c2ccccc2)n1C	n	12	n	n	n
CCn1c(-c2ccccc2)c[nH]c1=S	n	n	n	n	n
CC(C)N(C(=O)[C@H]1C[C@H](CC(=O)NCC23CC4CC(CC(C4)C2)C3)C(=O)N2CCc3c([nH]c4ccc(Cl)cc34)[C@]12C)C(C)C	n	4.2	n	n	n
CCC(=O)N1N=C(c2cccc(NS(C)(=O)=O)c2)CC1c1cccs1 (stereo not drawn)	n	14	n	n	n
CCN(CC)CCOC(=O)C1(c2ccccc2)CCOCC1	n	11	n	n	n
CC(C)C(=O)N1CCCC1(C)C(=O)NCc1ccc(Cl)cc1 (stereo not drawn)	x	x	n	x	x
COc1ccccc1C(=O)NNS(=O)(=O)c1ccc(F)cc1	n	n	n	n	n
COc1ccc(Cc2c(-c3ccc(Cl)cc3)nc3c(C)cc(Br)cn23)c(C)c1	x	x	n	x	x
COc1ccc(OC)c(N=Nc2c(O)c3ccccc3[nH]c2=O)c1	n	14	n	n	n
CCc1nc2c(OCCn3cccc3)cccn2c1N(C)C(=O)c1ccc(C)cc1	x	x	n	x	x
Cc1csc(NC(=O)C2=NN(c3ccccc3)C(=O)CC2)n1	n	n	n	n	n
COc1ccc(NC(=O)Nc2cccc(C(F)(F)F)c2)cn1	n	13	n	n	n
Cc1cccn2c(=O)c3cc(S(=O)(=O)c4ccccc4)c(=N)n(Cc4ccco4)c3nc12	n	12	n	n	n
SMILES	MOR-DOR ag	HTR5A ag ctr	HTR2A ag	MOR-DOR inv ag	HTR5A inv ctr
Oc1ccc(C[C@H]2CN([C@@H](Cc3cccc(O)c3)CN3CCC[C@@H]3CN3C(=S)NC[C@@H]3Cc3ccccc3)C(=S)N2CC2CCCCC2)cc1	x	x	n	x	x
Cc1cc(NC(=O)COc2ccc3ccccc3c2Br)no1	n	12	n	n	n
COc1cc(F)ccc1-c1csc(C(O)c2ccc(F)cc2)n1 (stereo not drawn)	x	x	n	x	x
COc1ccc2cc3cc(C(=O)NC(C)C)oc3nc2c1	n	n	n	n	n
CCCCN1C(=O)C(CC(=O)NC2CC2)CC(C(=O)N(CC)CC)=C1C (stereo not drawn)	x	x	n	x	x
CCOc1cc(-c2c(C)c(CC)nc(N)c2C#N)ccc1O	n	n	n	n	n
Cc1ccc(S(=O)(=O)N2CCN(C(=O)c3ccco3)CC2)c(C)c1	n	10	n	n	n
COc1ccc2cc3cc(C(=O)NCC4COc5ccccc5O4)oc3nc2c1 (stereo not drawn)	n	13	n	n	n
COc1ccc(C(C(=O)NC2CCCC2)n2c(CSCCOc3ccccc3)nc3ccccc32)cc1 (stereo not drawn)	x	x	n	x	x
CNC[C@@H](Cc1ccccc1)NC[C@@H](CC1CCCCC1)NCCCc1ccccc1	23	20	n	n	n
CC(Cl)=CCn1c(NCCc2ccccc2)nc2c1c(=O)n(C)c(=O)n2C	x	x	n	x	x
Cc1cccc2c1-c1sc(C(=O)Nc3cccnc3)cc1CO2	n	11	n	n	n
O=C(NCc1ccccc1)OC1CC2CC1[C@H]1CCCCN1C2=O (stereo partly drawn)	x	x	n	x	x
COc1ccccc1C(=O)NCCC(=O)NCC(C)(C)N1CCOCC1	n	n	17	n	n
N/C(=N\OC(=O)CCCc1ccccc1)c1cccc([N+](=O)[O-])c1	n	n	n	n	n
COC(=O)c1[nH]c2ccc(C)cc2c1NC(=O)NC1CCCCC1	n	n	n	n	n
CCN(CC)c1ccc(/C=N/NC(=S)NCc2ccccc2)cc1	n	14	n	n	n
O=C(CN1C(=O)C2C3C=CC(C3)C2C1=O)OCC(=O)c1ccc([N+](=O)[O-])cc1 (stereo not drawn)	n	n	n	n	n
Fc1ccccc1N1CCN(C(c2ccnc3ccccc23)c2nnnn2-c2ccc3c(c2)OCCO3)CC1 (stereo not drawn)	x	x	n	x	x
CCc1ccc(S(=O)(=O)NCc2ccc(C(=O)NCCN(Cc3ccccc3)C(C)C)cc2)cc1	x	x	n	x	x
O=C(Nc1ncccn1)C1c2ccccc2Oc2ccccc21	n	n	n	n	n
CN(Cc1ccc(Cl)c(Cl)c1)C(C(=O)NCc1ccccc1)c1ccco1 (stereo not drawn)	x	x	n	x	x
CCCc1nc2ccc(NC(C)=O)cc2c(=O)n1Cc1ccc(Cl)cc1	n	10	n	n	n
O=C(CN1CC(c2ccccc2)CC1=O)Nc1ccc2c(c1)OCO2 (stereo not drawn)	n	14	n	n	n
COc1ccc(NC(=O)CN2CCCCC2)c([N+](=O)[O-])c1	n	n	16	n	n
COC(=O)c1cc(CSc2nnc(NC3CCCCC3)s2)oc1C	n	11	n	n	n
C/C(CC(=O)Nc1ccc(C)c(Cl)c1)=N\NC(=O)Cc1ccccc1	n	12	n	n	n

High-throughput results as filed in PubChem BioAssay.
